KCNQ2 block – rat KCNQ2 potassium channel inhibitors, primary screen, cell-based, CHO-K1, FluxOR thallium flux, B-score | Potassium voltage-gated channel subfamily KQT member 2 (Rattus norvegicus), O88943 | 20 min; hits give low values | B-score at 10 µM | 1.1% of 310,000 active;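 active = fluorescence ratio B-score at most minus 3 library SDs, with starting brightness B-score within 2 library SDs, cut at about -5.5 in these data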
KCNQ2 enhance – potentiators of rat KCNQ2 potassium channel; Potassium voltage-gated channel subfamily KQT member 2 (Rattus norvegicus), O88943; CHO-K1 KCNQ2, FluxOR thallium flux fluorescence; hits give high values; B-score at 10 µM; 0.54% of 310,000 active; AID 2239, 2010;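 active = fluorescence ratio B-score at least 3 SD of library B-scores, with initial fluorescence B-score within 3 of them, cut at about 5.3 in these data; same plate scores as AID 2156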;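 also: B-score of peak minus minimum over baseline fluorescence ratio after K+ and Tl+ stimulus; positive B-score means potentiation of KCNQ2 with more thallium influx and brighter signal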
* marks the source's active call; other numbers are inactive results; i = inactive; . = no result shown. Compounds with a hit are over-represented: about 1.6% of the library has one in this group of screens.

SMILES	KCNQ2 block	KCNQ2 enhance
COc1ccc(OC)c(-c2nc(C(=O)NCC3CCCO3)cc3c2[nH]c2ccccc23)c1 (stereo not given)	i	.
COc1ccc(C)cc1Nc1n[n+](-c2ccccc2)c(-c2ccc(SC)cc2)s1	i	.
OC(CNCc1ccccc1)COc1ccccc1 (stereo not given)	i	.
COc1ccc(-c2cc(C)no2)cc1S(=O)(=O)N(C)c1ccc(C)c(C)c1	i	.
CC(C)(C)NC(=O)CN(Cc1ccccc1)S(=O)(=O)c1ccccc1	i	0.11
CC1CN(c2nc3ccccc3nc2C(C#N)C(=O)OC2CCCCC2)CC(C)O1 (stereo not given)	-5.9*	-5.9
CN(C(=O)c1cc(-n2cnnc2)ccc1Cl)c1ccccc1	i	.
CC(C)C[C@H](NC(=O)C1CC(=O)N(c2ccc3c(c2)OCCO3)C1)C(=O)N1CCCCC1 (stereo not given in full)	i	1.8
Cc1cccc(C(=O)Nc2nnc(C3=COCCO3)o2)c1	i	18*
NC(=O)c1cccc2c3c([nH]c12)CCCC3	i	2.9
Cc1ccc(CNC(=O)[C@H](C)N2C(=O)N3CCc4c([nH]c5ccccc45)[C@@]3(C)C2=O)cc1	i	0.06
Cc1ccc(C)c(NC(=S)NNC(=O)c2cc3c(s2)CCC(C)C3)c1 (stereo not given)	i	11*
CCCOc1ccc(C(CC(=O)O)NC(=O)c2sc3ccccc3c2Cl)cc1 (stereo not given)	i	0.21
CC(CC(=O)NCc1ccc(F)cc1)c1ccccc1 (stereo not given)	i	2.9
CC1(C)OC(=O)N(c2ccccc2)C12C=Cc1cc(Br)ccc1O2 (stereo not given)	i	.
Cc1cc(S(=O)(=O)Nc2ccc(C(=O)NCc3cccnc3)cc2)ccc1F	i	.
COc1ccc(-c2nc3ccccc3[nH]2)cc1	i	.
O=C(OCn1ncc(Br)c(Br)c1=O)c1ccc(F)cc1	-5.6*	-5.6
Cc1ccc(O)c(C(=O)c2cc(C(=O)NCCc3ccccc3)c(=O)n(CCc3ccccc3)c2)c1	-7.1*	-7.1
c1ccc(C(c2nnnn2C2CCCC2)N2CCN(c3nc4ccccc4s3)CC2)cc1 (stereo not given)	i	.
Cn1ccc(/C=N/N=C2/NC(=O)CS2)n1	i	.
CC12CCC(=O)N1C(C(=O)NCc1ccccc1Cl)CS2 (stereo not given)	-5.8*	-5.8
O=C(O)CC(c1ccc(Br)cc1)N1Cc2ccccc2C1=O (stereo not given)	i	0.5
CCCCn1c(N)c(N(CCOC)C(=O)c2cc(-c3ccccc3Cl)nc3ccccc23)c(=O)[nH]c1=O	i	0.8
CCOc1ccc(-c2cc(N)n(S(=O)(=O)c3ccc(OC)cc3)n2)cc1	i	2
SMILES	KCNQ2 block	KCNQ2 enhance
COC(CNC(=O)CCc1c(C)nc2c(-c3ccccc3)c(C)nn2c1C)OC	i	.
CCN(C(=O)/C=C/c1ccccc1)C1CCCCC1	-5.8*	-5.8
COc1ccc(-c2csc(N(Cc3ccco3)C(=O)c3cccs3)n2)cc1	-6*	-6
CCOc1cc(CNn2cnnc2)cc(Br)c1OCC(=O)NC(C)(C)C	i	0.87
CCOc1ccccc1C(=O)N[C@H](C(=O)OCc1cc(=O)oc2cc(C)ccc12)C(C)C	i	.
Cc1cc(C)n(-c2nc3ccccc3nc2NCCc2ccccc2)n1	-7.5*	-7.5
Cc1ccc(C(C[N+](=O)[O-])c2c(N)n(C)c(=O)n(C)c2=O)cc1 (stereo not given)	-8*	-8
OCCC1CN(Cc2ccccc2OC2CCCC2)CCN1Cc1ccsc1 (stereo not given)	i	0.54
CC(C)N(C(=O)CSc1nc2ccccc2n1Cc1ccc(F)cc1)C(C)C	-7.9*	-7.9
COc1ccc(-c2cc(C(=O)Nc3cccnc3)no2)cc1OC	i	1.6
COC(=O)c1cnn(-c2ccc(F)cc2F)c1/C=N/NC(N)=S	i	0.01
O=C(Cn1c(=O)c2cccn2c2cccnc21)N1CCN(c2ccc(Cl)cc2)CC1	-7.6*	-7.6
Cc1cc(-c2ccc(S(=O)(=O)N(C)c3ccc(C)c(C)c3)s2)on1	-6.7*	-6.7
CC1CCCN(CCOCCOc2ccc(Br)cc2Cl)C1 (stereo not given)	i	.
CCCN(CC(=O)Nc1ccccc1C)C(=O)C1CCN(c2ncnc3sc(C)c(C)c23)CC1	-6.8*	-6.8
COc1cccc(C(=O)NN/C(C)=C/C(=O)C(F)(F)C(F)(F)C(F)(F)F)c1	i	8.5*
CC(C(=O)NC1CCCC1)N(C(=O)c1ccc(-c2ccccc2)[nH]1)c1ccccc1F (stereo not given)	-6.5*	-6.5
CCN(CC)CCCNC(=O)CSc1nc(-c2ccc(F)cc2)cc(C(F)(F)F)n1	i	.
Cc1ccc(S(=O)(=O)NCc2c(-c3ccccc3)noc2C)cc1	i	.
COc1ccccc1CNC(=O)CN(Cc1ccc(Cl)cc1)S(C)(=O)=O	-5.9*	-5.9
Cc1ccc(-c2csc(NC(=S)NC(=O)c3ccco3)n2)cc1	i	11*
CC(CCc1ccco1)N(C)S(=O)(=O)c1csc(C(N)=O)c1 (stereo not given)	i	0.17
CCCNC(=O)Cc1c(C)oc2ccccc12	i	.
CNC(=O)Nc1ccccc1C(=O)Nc1ccccc1	i	.
CCCCCN(C(=O)CCC(=O)OCc1cccc(C)c1)c1c(N)n(CCCC)c(=O)[nH]c1=O	i	.
SMILES	KCNQ2 block	KCNQ2 enhance
CCCN(CC1CC1)C(=O)CSc1ncnc2sc(C)c(C)c12	-6.3*	-6.3
O=C(O)CSCC(=O)NCc1cccc(C(F)(F)F)c1	i	0.01
COc1ccc(C(C)(C)NC(=O)C2CCC(=O)N(CCCN3CCCC3=O)C2)cc1 (stereo not given)	i	.
CCCCn1c(=O)[nH]c(=O)c2c1ncn2Cc1ccco1	i	0.89
CSc1ncc(Cl)c(C(=O)Nc2nnc(SC)s2)n1	i	0.02
CC(C)CC(=O)Nc1ccc(Nc2ccccc2)cc1	i	1.6
CC(C)(C)C(=O)Nc1c2c(nn1-c1ccccc1)CSC2	-8.2*	-8.2
O=c1c2ccccc2c(-c2ccccc2)nn1Cc1c(Cl)cccc1Cl	-5.8*	-5.8
Nc1[nH]n2c(=O)cc(-c3ccccc3)nc2c1N=Nc1ccc(S(N)(=O)=O)cc1	i	1.4
O=C(NCCCO)C(=O)Nc1cc2c3c(c1)CCC(=O)N3CCC2	i	0.07
O=C(/C=C/c1cn(CC(O)CN2CCCCC2)c2ccccc12)c1cccs1 (stereo not given)	i	.
Cc1cccc(OCC(O)Cn2c(=N)n(CCN3CCCCC3)c3ccccc32)c1 (stereo not given)	i	.
Cc1cc(NS(=O)(=O)c2cc(Cl)sc2Cl)no1	i	0.23
OC(CNCc1cccnc1)COc1ccc2ccccc2c1 (stereo not given)	i	.
Cc1cccc(S(=O)(=O)N(CC(=O)Nc2ccccc2C)Cc2ccco2)c1	-5.8*	-5.8
CC(C)(C)c1nc(SCC(=O)NCc2ccco2)c2ccccc2n1	i	0.34
NC(=O)C1=C[C@@H](c2ccc(Br)cc2)C[C@@H](OCc2ccc(CO)cc2)O1	i	.

Assay outcomes: PubChem BioAssay, Johns Hopkins Ion Channel Center
